Data as given in PubChem BioAssay (NCATS).
Records with an inconclusive call do not appear. Activity calls are given as the source filed them. The call rests on the fitted dose curve; in most records, active means well fitted inhibition curve with a large enough effect; inconclusive means small, poorly fitted or top-dose-only effect; inactive means flat fitted curve, though single readings scatter.

How the values were obtained:
Test in all cases: qHTS profiling for inhibitors of Plasmodium falciparum proliferation (AID 504749); further: nearly all actives have a fitted effect of over 60% in size
Conditions in all cases: P. falciparum in erythrocytes, SYBR Green DNA, 72 h; series mostly up to 28.7 µM
[1] = system: DFO2036
Outline: (§1)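 Infected RBCs, 0.3% parasitemia/2.5% Hct final; cpd 72 h, 37 C, 5% CO2; lysis buffer with saponin/triton/SYBR Green I, o/n RT dark; FI 485/535; norm. to artemisinin (0.29 uM) and DMSO.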

[2] = system: DIV14
Outline: as §1

[3] = system: DIV17
Outline: as §1

[4] = system: DIV30
Outline: as §1

[5] = system: Dd2
Outline: as §1

[6] = system: ECU
Outline: as §1

[7] = system: FAB9
Outline: as §1

[8] = system: GB4
Outline: as §1

[9] = system: HB3
Outline: as §1

[10] = system: ICS
Outline: as §1

[11] = system: JCK
Outline: as §1

[12] = system: N140
Outline: as §1

[13] = system: P93_24
Outline: as §1

[14] = system: P94_40
Outline: as §1

[15] = system: PAD
Outline: as §1

[16] = system: PC15
Outline: as §1

[17] = system: PC26
Outline: as §1

[18] = system: PC49
Outline: as §1

[19] = system: SC27B
Outline: as §1

[20] = system: TAB109
Outline: as §1

Measured: Potency
Potency means the concentration at half of the fitted maximal effect.

CCCCCCCC(=O)O
inactive: all assays above

CCCCCCC(O)C/C=C/CCCCCCCC(=O)O (configuration not stated)
not listed: [20]
inactive: all other assays above

CCCCCCCCCCCCCCCC(=O)OCC(COC(=O)CCCCCCCCCCCCCCC)OC(=O)CCCCCCCCCCCCCCC
not listed: [20]
inactive: all other assays above

CC(NNC(=O)c1ccccc1)c1ccccc1 (configuration not stated)
inactive: all assays above

COc1ccc2c3c1O[C@H]1C[C@@H](O)C=C[C@@]31CCN(C)C2
inactive: all assays above

COC(F)(F)C(Cl)Cl
inactive: all assays above

CC[N+](C)(C)Cc1ccccc1Br
inactive: all assays above

CCC(=O)NCCC1CCc2ccc3c(c21)CCO3 (configuration not stated)
inactive: all assays above

CC(C)(C)C(=O)OCOC(=O)[C@@H]1N2C(=O)[C@@H](N=CN3CCCCCC3)[C@H]2SC1(C)C
not listed: [17]
inactive: all other assays above

O=C(O)CN(CCN(CC(=O)O)CC(=O)O)CC(=O)O
not listed: [10]
inactive: all other assays above

Cc1c(C)c2c(c(C)c1O)CC[C@@](C)(CCC[C@@H](C)CCC[C@@H](C)CCCC(C)C)O2
not listed: [13] | [14] | [20]
inactive: all other assays above

CCOc1ccc2c(c1)C(C)=CC(C)(C)N2
not listed: [10]
inactive: all other assays above

COCC(=O)Nc1cc(Sc2ccccc2)ccc1N=C(NC(=O)OC)NC(=O)OC
not listed: [10] | [17]
inactive: all other assays above

CO[C@H]1C[C@@H]2CC[C@@H](C)[C@@](O)(O2)C(=O)C(=O)N2CCCC[C@H]2C(=O)O[C@H]([C@H](C)C[C@@H]2CC[C@@H](OCCO)[C@H](OC)C2)CC(=O)[C@H](C)/C=C(\C)[C@@H](O)[C@@H](OC)C(=O)[C@H](C)C[C@H](C)/C=C/C=C/C=C/1C
active: [1] 1410 nM | [2] 1690 nM | [3] 1690 nM | [4] 1510 nM | [5] 891 nM | [6] 1780 nM | [8] 1690 nM | [9] 2000 nM | [10] 501 nM | [11] 10000 nM | [12] 1000 nM | [13] 1410 nM | [14] 2000 nM | [15] 1410 nM | [16] 3160 nM | [17] 2130 nM | [18] 5010 nM | [19] 1410 nM | [20] 1780 nM

Nc1c(Br)cc(Br)cc1CNC1CCC(O)CC1 (configuration not stated)
not listed: [8] | [10]
inactive: all other assays above

CN(C)CCCN1c2ccccc2C(C)(C)c2ccccc21
active: [2] 8490 nM | [3] 4780 nM
inactive: [1] | [6] | [7] | [9] | [11] | [15] | [18]

CC1=CCC(C(C)(C)O)CC1 (configuration not stated)
inactive: all assays above

CCCCCCCCCCCCCC[n+]1ccc(C)cc1
active: [1] 4470 nM | [2] 1690 nM | [3] 1900 nM | [4] 4780 nM | [5] 2820 nM | [6] 3160 nM | [7] 12600 nM | [8] 1200 nM | [9] 3550 nM | [10] 1580 nM | [12] 7080 nM | [13] 3550 nM | [14] 4470 nM | [15] 3550 nM | [16] 4470 nM | [17] 4780 nM | [19] 3980 nM | [20] 2240 nM

COC(C(=O)C(O)C(C)O)C1Cc2cc3cc(OC4CC(OC5CC(O)C(O)C(C)O5)C(O)C(C)O4)c(C)c(O)c3c(O)c2C(=O)C1OC1CC(OC2CC(OC3CC(C)(O)C(O)C(C)O3)C(O)C(C)O2)C(O)C(C)O1 (configuration not stated)
active: [1] 141 nM | [2] 1510 nM | [3] 1510 nM | [4] 3010 nM | [5] 100 nM | [6] 178 nM | [7] 1580 nM | [8] 1350 nM | [9] 100 nM | [10] 100 nM | [12] 199 nM | [13] 178 nM | [14] 126 nM | [15] 224 nM | [16] 501 nM | [17] 2690 nM | [19] 178 nM | [20] 158 nM
inactive: [18]

O=S(=O)(O)O
not listed: [18]
inactive: all other assays above

COC(=O)C1=C(C#N)NC(C)=C(C(=O)OC(C)C)C1c1cccc([N+](=O)[O-])c1 (configuration not stated)
active: [1] 12600 nM | [2] 7570 nM | [3] 13500 nM | [4] 10700 nM | [5] 12600 nM | [6] 10000 nM | [9] 10000 nM | [10] 7940 nM | [12] 7940 nM | [13] 12600 nM | [15] 10000 nM | [16] 10000 nM | [17] 13500 nM | [18] 12600 nM | [19] 8910 nM | [20] 8910 nM

C[C@]12O[C@H](C[C@]1(O)CO)n1c3ccccc3c3c4c(c5c6ccccc6n2c5c31)CNC4=O
active: [1] 316 nM | [2] 120 nM | [3] 135 nM | [4] 269 nM | [5] 355 nM | [6] 398 nM | [7] 2000 nM | [8] 269 nM | [9] 447 nM | [10] 112 nM | [11] 4470 nM | [12] 282 nM | [13] 355 nM | [14] 282 nM | [15] 251 nM | [16] 447 nM | [17] 239 nM | [18] 891 nM | [19] 316 nM | [20] 355 nM

CO[C@H](C(=O)[C@@H](O)[C@@H](C)O)C1Cc2cc3cc(O[C@H]4C[C@@H](O[C@H]5C[C@@H](O)[C@H](O)[C@@H](C)O5)[C@@H](O)[C@@H](C)O4)c(C)c(O)c3c(O)c2C(=O)[C@H]1O[C@H]1C[C@@H](O[C@H]2C[C@@H](O[C@H]3C[C@](C)(O)[C@H](O)[C@@H](C)O3)[C@H](O)[C@@H](C)O2)[C@H](O)[C@@H](C)O1 (some centres not stated)
active: [1] 112 nM | [2] 601 nM | [3] 675 nM | [4] 2390 nM | [5] 89.1 nM | [6] 126 nM | [7] 562 nM | [8] 675 nM | [9] 100 nM | [10] 79.4 nM | [12] 126 nM | [13] 112 nM | [14] 112 nM | [15] 158 nM | [16] 316 nM | [17] 3010 nM | [18] 708 nM | [19] 126 nM | [20] 141 nM
